SMILES strings stand for the structures. A number with no mark means an inactive call. Results filed as inconclusive are left out. The source made the active and inactive calls. Unless noted, calls follow the shape of the dose curve; as a rule, active = well fitted curve in either direction with a large enough effect (not every such curve was filed as active); inconclusive = small, poorly fitted or top-dose-only effect, or another doubt; inactive = flat fitted curve, though single readings scatter. Bounds are passed on as bounds.

The record followed here is PubChem BioAssay (NCATS).

Experiment [1] has as its target Lysosomal acid glucosylceramidase (Homo sapiens) (UniProt P04062). Briefly: Glucocerebrosidase-p2 (AID 348; in the data active = potency below about 10 µM; also: potency is read from the fitted curve at half-maximal effect). Particulars: purified GBA, blue fluorogenic substrate, 40 min. In short, it runs like this: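 Normal human glucocerebrosidase (0.2 nM) with blue fluorogenic substrate (80 uM final) in citrate/phosphate pH 5.9 with 10mM sodium taurocholate, 0.01% tween-20; 40 min RT, NaOH/glycine stop; fluorescence Ex 365/Em 440; AC50 from a titration from 0.6 nM upwards.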

Experiment [2] in a line: AP1 Signaling Pathway (AID 357).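 Also: ME-180 reporter cells stimulated with EGF at its EC50 level; % is scaled to controls: 0 for no effect and ±100 for the full control effect.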 Particulars: ME-180 AP-1-bla reporter, EGF-induced, beta-lactamase ratio, 5 h; at 7.69 µM (top of the series) unless noted. The essentials:
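In this screen, ME-180 cells in Opti-MEM with 0.5% dialyzed FBS received EC50 EGF and compound titrations for 5 h. AP-1 reporter beta-lactamase was detected via CCF4 ratio, giving AC50 for positive and negative modulators.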

The nature of experiment [3]: NFAT Signaling Pathway (AID 444).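 Also: carbachol stimulus at about its EC50 of 1 µM final; % is scaled to controls: 0 for no effect and ±100 for the full control effect.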 To be noted: Jurkat NFAT-bla M1, carbachol, beta-lactamase ratio, 5 h; at 7.69 µM (top of the series) unless noted. In short, it runs like this:
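Jurkat cells with NFAT-driven β-lactamase reporter and co-expressed M1 receptor, stimulated with carbachol (final 1 uM, ~EC50), compound titration, 5 h at 37 °C. CCF4 loaded 1 h at RT; 460/530 nm ratio gave %activity and AC50.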

A short description of experiment [4]: Stat Signaling Pathway (AID 446).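 Also: ME-180 cervical cancer cells given 40 pM IL-6 alongside compound; SIE-controlled beta-lactamase reporter measured as 460/530 nm FRET emission ratio; % is scaled to controls: 0 for no effect and ±100 for the full control effect.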 To be noted: ME-180 (cervical carcinoma) SIE beta-lactamase reporter, IL-6 stimulated, 5 h; at 7.69 µM (top of the series) unless noted. The essentials:
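FRET read-out (405 nm excitation, 460/530 nm emission) of a beta-lactamase reporter under a STAT-inducible element in ME-180 cervical carcinoma cells. Cells with compound receive 40 pM IL-6 for 5 h. Values are normalised to AC90 stimulation and AC90 JAK-inhibitor controls.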

Experiment [5] deals with Glucocorticoid receptor (Homo sapiens) (UniProt P04150). Briefly: GR-GFP Redistribution (AID 450;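 active = compounds whose dose series gives a full or clear partial fitted curve of increased nuclear translocation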; also: potency is read from the fitted curve at half-maximal effect). Particulars: U2OS GR-GFP nuclear translocation, laser cytometry, 2 h.
For experiment [6] the target is unchanged. The experiment is described as follows: GR-EFC Redistribution (AID 451; calls by dose curve; also: potency is read from the fitted curve at half-maximal effect). Particulars: CHO-K1 GR-EFC translocation, beta-gal luminescence, 2 h. In short, it runs like this: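 CHO-K1 cells expressing nuclear EA and GR-ED fragments of b-gal; compounds titrated up to 46 uM final, 2 h at 37 C. GR nuclear translocation read as complemented b-gal luminescence after 1 h RT detection.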

In experiment [7] the target is Mitogen-activated protein kinase 10 (Mus musculus) (UniProt Q61831). Briefly: JNK3 AlphaScreen Assay (AID 530).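 Also: kinase came from lysate of stimulated human HepG2 cells; signal reports phosphorylation of biotinylated GST-cJun 1-79 at Ser73 with 10 µM ATP; % is scaled to controls: 0 for no effect and ±100 for the full control effect.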 Particulars: JNK3 lysate, c-Jun phosphorylation; series mostly up to 11.4 µM. In short, it runs like this:
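HepG2 lysate (IL-1b/TNFa pre-activated) + biotin-GST-cJun 1-79 + anti-pSer73 cJun; cpd titration, 15 min RT; ATP 10 uM start; Tris pH 7.6, MgCl2, DTT, vanadate; beads in EDTA buffer; AlphaScreen.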

Experiment [8] addresses 3',5'-cyclic-AMP phosphodiesterase 4B (Homo sapiens) (UniProt Q07343). Briefly: qHTS Assay for Inhibitors of PDE-IV (AID 607; active = well fitted activation curve with a large enough effect in the main read-out, with a control signal flat, not every such curve was filed as active; also: % of control where 0% means no effect). Particulars: HEK293 ACTOne CNG channel cells, membrane potential fluorescence; series mostly up to 22.9 µM. The essentials: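 Cell-based read-out of cAMP via a modified cyclic nucleotide-gated channel and membrane potential dye (535/590 nm) in HEK293 cells expressing PDE4 endogenously. Compounds tested up to 22.9 uM final; 100 uM RO 20-1724 reference.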

In experiment [9] the target is Cytochrome P450 2C9 (Homo sapiens) (UniProt P11712). The experiment is described as follows: qHTS Assay for Inhibitors and Substrates of Cytochrome P450 2C9 (AID 883; active = well fitted curve in the direction sought with a large enough effect; an effect the other way counts as inactive or inconclusive; also: potency is read from the fitted curve at half-maximal effect; nearly all actives have a fitted effect of over 60% in size). Particulars: recombinant CYP2C9, luciferin-H luminescence, 60 min; series mostly up to 11.4 µM. The essentials: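 10nM CYP2C9 + 100uM Luciferin-H (=KM), 25mM KPO4; cpd 10 min 37C; NADPH regen, 60 min 37C; stop/detect with P450 Glo-Buffer 20 min; luminescence. Norm. to 57uM sulphaphenazole as full inhibition.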

Experiment [10] addresses Cytochrome P450 3A4 (Homo sapiens) (UniProt P08684). The experiment is described as follows: qHTS Assay for Activators of Cytochrome P450 3A4 (AID 885; active = well fitted curve in the direction sought with a large enough effect; an effect the other way counts as inactive or inconclusive; also: potency is read from the fitted curve at half-maximal effect; nearly all actives have a fitted effect of over 65% in size). To be noted: recombinant CYP3A4, Luciferin-PPXE luminescence, 60 min; series mostly up to 11.4 µM. In short, it runs like this:
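Luminescent readout of luciferin formed from 25 uM Luciferin-PPXE (KM level) by 20 nM CYP3A4 in 200 mM KPO4, with 60 min NADPH-driven reaction at room temperature after 10 min compound exposure. Ketoconazole (57 uM) defined 100% inhibition.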

Lysosomal acid glucosylceramidase (Homo sapiens), sequence (P04062 whole entry, looked up): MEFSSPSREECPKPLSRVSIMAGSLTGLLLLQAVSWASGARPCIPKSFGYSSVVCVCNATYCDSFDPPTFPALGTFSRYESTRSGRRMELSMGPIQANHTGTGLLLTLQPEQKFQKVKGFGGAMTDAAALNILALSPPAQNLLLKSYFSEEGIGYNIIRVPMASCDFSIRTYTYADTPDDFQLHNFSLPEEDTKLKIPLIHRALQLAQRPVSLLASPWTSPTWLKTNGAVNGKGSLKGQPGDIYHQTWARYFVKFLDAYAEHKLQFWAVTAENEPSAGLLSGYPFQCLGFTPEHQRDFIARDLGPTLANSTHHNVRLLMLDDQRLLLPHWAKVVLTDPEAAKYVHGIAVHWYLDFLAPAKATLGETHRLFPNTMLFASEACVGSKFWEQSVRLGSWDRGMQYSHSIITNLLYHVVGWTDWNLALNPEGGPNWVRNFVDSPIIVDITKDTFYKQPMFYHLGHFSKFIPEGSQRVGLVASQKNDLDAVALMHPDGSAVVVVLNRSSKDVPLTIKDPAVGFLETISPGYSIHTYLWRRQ
3',5'-cyclic-AMP phosphodiesterase 4B (Homo sapiens), sequence (Q07343 whole entry, looked up): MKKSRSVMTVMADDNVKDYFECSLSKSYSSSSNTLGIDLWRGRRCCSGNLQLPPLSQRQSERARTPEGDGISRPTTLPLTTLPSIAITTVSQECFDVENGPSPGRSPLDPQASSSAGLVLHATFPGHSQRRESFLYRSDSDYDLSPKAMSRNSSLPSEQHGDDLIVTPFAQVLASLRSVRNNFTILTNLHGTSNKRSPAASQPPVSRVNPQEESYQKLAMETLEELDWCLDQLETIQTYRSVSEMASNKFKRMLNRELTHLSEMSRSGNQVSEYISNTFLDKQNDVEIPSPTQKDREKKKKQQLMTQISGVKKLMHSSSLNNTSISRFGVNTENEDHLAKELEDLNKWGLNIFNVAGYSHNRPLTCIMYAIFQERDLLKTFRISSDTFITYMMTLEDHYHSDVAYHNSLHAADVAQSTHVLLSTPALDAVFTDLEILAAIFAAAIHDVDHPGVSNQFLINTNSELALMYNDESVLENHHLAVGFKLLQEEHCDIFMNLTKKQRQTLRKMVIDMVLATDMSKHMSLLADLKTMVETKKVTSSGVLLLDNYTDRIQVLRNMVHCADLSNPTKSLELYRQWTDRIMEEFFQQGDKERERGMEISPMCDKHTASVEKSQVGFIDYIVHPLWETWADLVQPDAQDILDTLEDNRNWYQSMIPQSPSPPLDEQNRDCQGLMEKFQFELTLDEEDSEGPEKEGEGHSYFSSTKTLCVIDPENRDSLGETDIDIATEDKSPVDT
Glucocorticoid receptor (Homo sapiens), sequence (P04150 whole entry, looked up, the tested form may be a part): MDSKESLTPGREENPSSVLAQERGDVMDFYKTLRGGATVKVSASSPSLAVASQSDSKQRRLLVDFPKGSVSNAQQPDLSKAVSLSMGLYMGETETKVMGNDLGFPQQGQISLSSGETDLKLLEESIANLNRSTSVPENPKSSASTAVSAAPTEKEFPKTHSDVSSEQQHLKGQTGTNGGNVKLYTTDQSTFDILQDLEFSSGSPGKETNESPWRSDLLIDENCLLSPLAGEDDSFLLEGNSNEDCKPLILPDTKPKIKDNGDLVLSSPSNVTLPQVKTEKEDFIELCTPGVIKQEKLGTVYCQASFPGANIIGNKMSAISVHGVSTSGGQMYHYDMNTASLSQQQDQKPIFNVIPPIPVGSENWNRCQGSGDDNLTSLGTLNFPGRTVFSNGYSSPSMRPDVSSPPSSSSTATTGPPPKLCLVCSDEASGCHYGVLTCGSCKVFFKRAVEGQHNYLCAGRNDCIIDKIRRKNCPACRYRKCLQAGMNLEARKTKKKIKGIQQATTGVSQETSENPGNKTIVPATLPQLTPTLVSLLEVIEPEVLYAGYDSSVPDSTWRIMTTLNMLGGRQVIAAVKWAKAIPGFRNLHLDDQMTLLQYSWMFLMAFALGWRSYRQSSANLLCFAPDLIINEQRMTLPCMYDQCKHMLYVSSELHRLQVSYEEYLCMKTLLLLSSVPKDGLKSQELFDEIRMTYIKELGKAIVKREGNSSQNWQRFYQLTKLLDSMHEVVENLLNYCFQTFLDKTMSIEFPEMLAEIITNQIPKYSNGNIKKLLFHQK
Cytochrome P450 2C9 (Homo sapiens), sequence (P11712 whole entry, looked up): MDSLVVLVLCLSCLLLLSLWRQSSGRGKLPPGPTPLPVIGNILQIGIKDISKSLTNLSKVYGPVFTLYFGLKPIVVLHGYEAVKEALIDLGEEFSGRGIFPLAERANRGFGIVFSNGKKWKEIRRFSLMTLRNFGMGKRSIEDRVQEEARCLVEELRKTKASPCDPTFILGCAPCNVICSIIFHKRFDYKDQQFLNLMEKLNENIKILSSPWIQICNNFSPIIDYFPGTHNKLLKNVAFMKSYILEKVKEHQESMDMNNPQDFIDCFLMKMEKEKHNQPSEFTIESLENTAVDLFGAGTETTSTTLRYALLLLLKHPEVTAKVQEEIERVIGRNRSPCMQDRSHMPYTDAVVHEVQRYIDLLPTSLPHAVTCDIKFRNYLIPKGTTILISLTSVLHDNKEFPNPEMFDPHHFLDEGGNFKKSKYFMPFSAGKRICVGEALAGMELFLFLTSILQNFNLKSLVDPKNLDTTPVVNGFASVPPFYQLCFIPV
Cytochrome P450 3A4 (Homo sapiens), sequence (P08684 whole entry, looked up): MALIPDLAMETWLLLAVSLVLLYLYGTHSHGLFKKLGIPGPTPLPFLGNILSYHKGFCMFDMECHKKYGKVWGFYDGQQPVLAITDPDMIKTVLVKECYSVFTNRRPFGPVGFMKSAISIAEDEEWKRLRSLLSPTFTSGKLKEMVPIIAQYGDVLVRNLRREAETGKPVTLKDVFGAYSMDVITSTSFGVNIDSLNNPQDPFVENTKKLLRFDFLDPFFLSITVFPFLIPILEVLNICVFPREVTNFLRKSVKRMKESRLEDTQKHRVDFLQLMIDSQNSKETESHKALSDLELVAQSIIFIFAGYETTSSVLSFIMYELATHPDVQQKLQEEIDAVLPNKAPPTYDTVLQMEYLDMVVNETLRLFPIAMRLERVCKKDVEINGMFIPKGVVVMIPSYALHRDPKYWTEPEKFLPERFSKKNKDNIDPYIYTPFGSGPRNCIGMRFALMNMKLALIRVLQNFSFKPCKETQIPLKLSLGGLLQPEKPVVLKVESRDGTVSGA

Regarding `O=C1c2ccccc2C(=O)c2c(Nc3ccc4c5c(cccc35)C(=O)c3ccccc3-4)cccc21`, the values for the Potency in experiment [1], in experiment [5] and in [6] were more than 11.4 µM, more than 46 µM and more than 9.22 µM, respectively. Besides, the activity change, negative = inhibition in [2] is -3.08%; in experiment [3], 6.45%. Also, the activity, negative = inhibition in [4] was 0.0671%. For the same compound, the Potency result in [7] and in experiment [8] was “inactive” throughout.

In the case of `OC1(C(O)(c2ccc(-c3ccccc3)cc2)c2ccc(-c3ccccc3)cc2)CCCCC1`, the results for the Potency in experiment [1], in [5] and in experiment [6] were more than 11.4 µM, more than 46 µM and more than 9.22 µM, respectively. The values for the activity change, negative = inhibition in [2] and in [3] were 7.3% and 2.32%, respectively. Also, the activity, negative = inhibition in [4] was 1.1%. The Potency result in experiment [7] and in [8] was “inactive” in each case.

With `CC(C)=CCNc1ncnc2nc[nH]c12`, the figures for the Potency in experiment [1], in experiment [5] and in experiment [6] were more than 11.4 µM, more than 46 µM and more than 9.22 µM, respectively. Further, the activity change, negative = inhibition is 3.85% in experiment [2] and 6.81% in experiment [3]. In addition, in experiment [4], the activity, negative = inhibition is 5.75%. Moreover, the Potency result in experiment [7] and in [8] was “inactive” in each case.

In the case of `Cc1cc(N2CCOCC2)nc2ccc(Cc3ccc4nc(N5CCOCC5)cc(C)c4c3)cc12`, the Potency in experiment [1] is 6.83 µM (active); in [5] it was more than 46 µM; in experiment [6], more than 9.22 µM; in [9] it was 3.98 µM (active); in [10], 3.16 µM (active). The figures for the activity change, negative = inhibition in [2] and in [3] were -21.7% and -6.47%, respectively. Besides, in experiment [4], the activity, negative = inhibition was -14.5%. For the same compound, the Potency result in experiment [7] and in [8] was “inactive” in each case.

`O=S(=O)(c1ccc2ccccc2c1)N1CCN(S(=O)(=O)c2ccc3ccccc3c2)CC1`: the Potency in experiment [1] is more than 11.4 µM; in experiment [5], more than 46 µM; in experiment [6], more than 9.22 µM. The activity change, negative = inhibition in experiment [2] was -2.95%; in experiment [3], -5.78%. Besides, the activity, negative = inhibition in [4] is 0.106%. Moreover, the Potency entry in experiment [7] and in experiment [8] was “inactive” in each case.

In the case of `CC(=O)O[C@H]1CC[C@]2(C)C(=CC[C@H]3[C@H]4C[C@H]5O[C@]6(CC[C@H](C)CN6)[C@H](C)[C@@H]5[C@]4(C)CC[C@@H]32)C1`, the Potency in experiment [1] was more than 11.4 µM; in experiment [5], more than 46 µM; in experiment [6], more than 9.22 µM. Further, the figures for the activity change, negative = inhibition in experiment [2] and in experiment [3] were 13.4% and 0.916%, respectively. Moreover, the activity, negative = inhibition in experiment [4] was 3.85%. Besides, the Potency result in experiment [7] and in experiment [8] was “inactive” each time.

Take `c1ccc(CN2CCC3(CC2)SSC2(CCN(Cc4ccccc4)CC2)SS3)cc1`: the results for the Potency in experiment [1], in experiment [5] and in experiment [6] were more than 11.4 µM, more than 46 µM and more than 9.22 µM, respectively. The activity change, negative = inhibition in experiment [2] was 3.33%; in experiment [3], 3.92%. Besides, in experiment [4], the activity, negative = inhibition was -1.41%. Besides, the Potency result in [7] and in experiment [8] was “inactive” in each case.

For `Cc1cc(=O)[nH]c(/N=C(\N)Nc2ccc(Cl)cc2)n1`, the Potency in experiment [1] is more than 11.4 µM; in [5] it was more than 46 µM; in experiment [6] it was more than 9.22 µM. Also, the activity change, negative = inhibition was -8.26% in [2] and -9.44% in experiment [3]. For the same compound, in experiment [4], the activity, negative = inhibition was -3.21%. Besides, the Potency entry in [7] and in [8] was “inactive” throughout.
